Source: PubChem (National Center for Advancing Translational Sciences (NCATS))
MCF10A rereplic: inducers of DNA re-replication in MCF 10A breast cells | MCF 10A DNA re-replication, Hoechst nuclear intensity, 48 h | Potency, µM (highest dose often 46.1 µM), without a hit: top-dose activity, positive = re-replication, most hits filed as activators | 350,000 compounds, 2.9% hits | AID 624296; further: % of control where 0% means no effect; nearly all actives have a fitted effect of over 50% in size
HT1080 IDH1KD tx: HT-1080 IDH1 knockdown cell toxicity (counter line). Potency, µM (top dose mostly 46.1 µM), without a hit: at the top dose activity, negative = toxicity, hits mostly cytotoxic. AID 686971. HT-1080 IDH1 knockdown viability, ATP luminescence, 48 h. 360,000 compounds, 2% hits;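 further: 0% = DMSO wells and -100% = cell-free medium wells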
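In this qHTS, HT-1080 cells depleted of IDH1 are exposed for 48 h at 37 °C to compound titrations. Toxicity is scored from CellTiter-Glo luminescence, with DMSO as full viability and medium alone as none.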
HT1080NT lethal: kills 2HG-producing HT-1080-NT fibrosarcoma cells | HT-1080-NT fibrosarcoma viability, CellTiter-Glo ATP luminescence, 48 h | Potency, µM (doses to about 46.1 µM), for the others: top-dose activity, negative = less viability, hits mostly cytotoxic | 360,000 compounds, 1.6% hits;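 further: NT is the 2HG producing partner of a matched IDH1 knockdown line; 0% = DMSO-treated cells and -100% = media-only wells without cells; nearly all actives have a fitted effect of over 55% in size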
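Viability of the 2HG-overproducing fibrosarcoma line after 48 hours of compound exposure at 37 degrees C was determined by luminescence with CellTiter-Glo, and concentration-effect curves were then fitted and categorized.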
KB-V1 cytotox: kills drug-selected multidrug resistant KB-V1 cells. KB-V1 MDR cells viability, CellTiter-Glo, 72 h. Potency, µM (doses to about 46.1 µM), usual class: cytotoxic. 400,000 compounds, 3.4% hits; further: on the % scale 0 is the no-effect control and ±100 the full control effect; nearly all actives have a fitted effect of over 60% in size
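Cytotoxicity toward P-gp-expressing KB-V1 cells was determined as loss of CellTiter-Glo luminescence after 72 h at 37 degrees C. Compounds were tested in quantitative HTS format across a concentration range, with curves fitted to normalized data.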
SW480 rereplic: DNA re-replication induction in SW480 cells; SW480 DNA re-replication, Hoechst DNA content imaging, 48 h; Potency, µM (titrated, usually from 46.1 µM), for inactives: at the top dose re-replication activation, most hits filed as activators; 340,000 compounds, 1.8% hits; further: % of control where 0% means no effect; nearly all actives have a fitted effect of over 55% in size
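Image-based read-out: total Hoechst fluorescence of nuclei (405 nm excitation, 500-530 nm emission), with hits raising the fraction of high-intensity nuclei. SW480 colon cells incubated 48 hr with compounds at 37 C.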
KB-3-1 cytotox: KB-3-1 parental cell cytotoxicity | KB-3-1 viability, CellTiter-Glo ATP luminescence, 72 h | Potency, µM (highest dose often 46.1 µM), hits mostly cytotoxic | 400,000 compounds, 1.4% hits | AID 1347075; further: on the % scale 0 is the no-effect control and ±100 the full control effect; nearly all actives have a fitted effect of over 60% in size
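Luminescent ATP read-out (CellTiter-Glo) measures survival of drug-naive KB-3-1 cells after 72 h compound exposure at 37 °C. Titration series was screened from lowest to highest concentration, with DMSO vehicle plates as background controls.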
An asterisk follows results filed as active; i = inactive; ? = inconclusive; nt = not tested or not shown; [ ] = dose if it differs, or a comment. A selection: hits, their analogues and other compounds. The true share with any hit is near 8%. The call rests on the fitted dose curve; in most records, active means well fitted curve in the direction sought with a large enough effect; inconclusive means small, poorly fitted or top-dose-only effect, or another doubt; inactive means no such curve, though single readings can be large; an effect the other way counts as inactive or inconclusive. Potency means the concentration at half of the fitted maximal effect.

SMILES	MCF10A rereplic	HT1080 IDH1KD tx	HT1080NT lethal	KB-V1 cytotox	SW480 rereplic	KB-3-1 cytotox
COc1ccccc1CNC(=O)/C(C#N)=C/c1ccc(OC)c(OC)c1OC	18µM*	4%	-1%	i	-11%	i
COC(=O)CC1Oc2ccc(C)cc2-n2cc(-c3ccc(C)cc3)nc21 (stereo not given)	nt	nt	nt	i	nt	i
Cn1c(C(=O)N2CCCc3ccccc32)cc2sccc21	-6%	-13%	12%	15µM*	0%	?
CCC1(C)NC(=O)N(CC(=O)c2cc(C)n(C3CC3)c2C)C1=O (stereo not given)	3%	0%	11%	i	-51%	i
Cc1cccc(NCc2ccccc2O)c1C	0%	-26%	-12%	i	-10%	i
CCN(CC)S(=O)(=O)c1cccc(NC(=O)Nc2cccc(C(F)(F)F)c2)c1	23µM*	21µM*	?	8.2µM*	?	7.3µM*
Cc1ccc2nc(-c3ccc(Cl)cc3)c(Cc3ccccc3C(F)(F)F)n2c1	nt	6%	3%	?	nt	i
ON=C1c2cc(OCCN3CCCCC3)ccc2-c2ccc(OCCN3CCCCC3)cc21	1%	23µM*	21µM*	?	1%[9.22 µM]	?
COc1ccc(C(CCNCc2ccc(N(C)C)cc2)c2ccccc2OC)cc1 (stereo not given)	?	29µM*	?	?	5%	i
CCOc1ccc(CCNC(=O)Cn2nc(C)n3c(cc4occc43)c2=O)cc1OCC	nt	nt	nt	i	nt	i
CC(C)N1CCC(C)(C(=O)Nc2cccc3c2CCCC3)C1 (stereo not given)	nt	22%	7%	i	nt	i
CC1(C)CC(=O)C=C(c2ccc3[nH]ccc3c2)C1	14%	1%	0%	i	2%	i
COc1ccc2nc(C)cc(SCC(=O)Nc3c(C)cc(C)cc3C)c2c1	14%	-15%	23%	13µM*	-12%	i
O=C1c2ccccc2C(=O)c2[nH]c(=O)[nH]c21	?	6.5µM*	9.2µM*	10µM*	1.3µM*	5.2µM*
CNc1ccc(C=O)cc1Br	nt	nt	nt	i	nt	i
Cc1cc(C(=O)N/N=C/c2ccc(-c3ccccc3Cl)o2)n[nH]1	?	-1%	1%	23µM*	-36%	?
Cc1nnc(NC(=O)CSc2nccn2Cc2ccc(Cl)cc2)s1	nt	nt	nt	i	nt	i
O=C(NC(=S)Nc1ccccc1C(F)(F)F)c1ccccc1F	10µM*	-21%	-17%	i	-3%	i
COc1ccc(CC(=O)c2cc(OC)c(OC)cc2CC(=O)O)cc1OC	-14%	6%	3%	i	-12%	i
Cc1nc(N2CCN(Cc3ccccc3)CC2)nc2c1C(=O)CCC2	?	-2%	-2%	18µM*	0%	?
Cc1oc(-c2cccc(Cl)c2)nc1CS(=O)(=O)CC(=O)NC1CCCC1	0%	-9%	0%	i	?	i
CCOC(=O)C1CCCN(C(=O)Cc2ccc(OC)c(OC)c2)C1 (stereo not given)	0%	-1%	-2%	i	-2%	i
O=C(COC(=O)CNC(=O)c1ccccc1Cl)Nc1ccccc1Cl	-5%	nt	nt	?	-11%[9.22 µM]	?
Cc1ccccc1NC(=S)N(CCN(C)C)C(C)c1ccccn1 (stereo not given)	15%	9%	15%	16µM*	4%	i
NC(=S)NN=C1c2cc(OCCN3CCOCC3)ccc2-c2ccc(OCCN3CCOCC3)cc21	?	?	?	?	?	23µM*
SMILES	MCF10A rereplic	HT1080 IDH1KD tx	HT1080NT lethal	KB-V1 cytotox	SW480 rereplic	KB-3-1 cytotox
Cc1ccc(S(=O)(=O)N2C[C@H]3C(=O)C[C@@H](c4ccccc4)N(S(=O)(=O)c4cccc(C)c4)[C@H]3C[C@H]2c2ccccc2)cc1	nt	13%	14%	i	nt	i
CCCc1cc(C(=O)Nc2ccc(C(=O)c3ccc(C)cc3)cc2)n(C)n1	18µM*	?	-28%	i	82%	i
COC(=O)c1ccccc1NC(=O)Cn1c(=O)n(CCCC(=O)NCc2ccccc2OC)c(=O)c2ccccc21	nt	nt	nt	i	nt	i
Cc1cccn2c(=O)c(C(=O)NC3CC(C)CC(C)(C)C3)c(O)nc12 (stereo not given)	?	4%	1%	23µM*	-2%	?
Cc1cc(Cl)ccc1N=C1N=C(N)c2ccccc21	?	?	23µM*	i	5%	i
CC1(C)CC(N=Cc2c(O)n(Cc3ccc4c(c3)OCO4)c(=O)c3ccccc23)CC(C)(C)N1	0%	7.3µM*	18µM*	i	?	i
COc1ccc(Cc2nc3ccc(C(=O)NCCc4ccccn4)cc3o2)cc1OC	2%	4%	4%	i	-11%	i
COc1ccc(CNC(=O)C2CCN(S(=O)(=O)c3ccc4c(c3)N(C(C)=O)CCO4)CC2)cc1	-3%	-4%	11%	i	-1%	i
CC(=O)c1cccc(NC(=O)c2ccc(-n3c(C)nnc3C)cc2)c1	nt	nt	nt	i	nt	?
Cc1cccc(NC(=O)NNC(=O)c2cc(-c3ccccc3Cl)nc3ccccc23)c1	?	?	?	i	17%	i
CCOc1ccc(CNC(=O)c2sc3nc(C)cc(C)c3c2-n2cccc2)cc1	nt	nt	nt	i	nt	?
CCc1cc[n+](CC(=O)c2ccc(F)cc2)cc1C(=O)O	nt	nt	nt	i	nt	i
CCOc1ccc(C(=O)Oc2c(Sc3ccccc3)c(C)nn2C(C)(C)C)cc1OCC	nt	nt	nt	i	nt	i
COc1cccc(NC(=S)N2CCN(C/C=C/c3ccccc3)CC2)c1	5%	?	13µM*	?	1%	i
COc1ccccc1NC(C)C(=O)c1c[nH]c2ccccc12 (stereo not given)	nt	nt	nt	i	nt	i
COc1ccc(-n2cnnc2SCC(=O)Nc2cccc(S(=O)(=O)N3CCCCC3)c2)cc1	15%	1%	3%	15µM*	11%	i
COC(=O)c1cc(C(=O)c2ccccc2)n2c(=O)/c(=C\N(C)C)sc12	-9%	-17%	-2%	i	9%	i
CN(c1ccccc1)c1nc(-n2ccnc2)nc(-n2ccnc2)n1	-1%	-22%	?	?	0%	i
Cc1cc(SCC(=O)NN)c2cc(Br)ccc2n1	9.2µM*	-24%	?	i	?	i
COc1ccc(CCNc2ncnc3[nH]ncc23)cc1OC	14%	-2%	?	i	-1%	i
CC1=NN(c2cccc(C(=O)O)c2)C(=O)/C1=C\C=C\c1ccco1	?	0%	4%	i	?	i
O=C(NCc1ccc(Cl)cc1)N1CCN(Cc2ccccc2)CC1	9%	?	-20%	16µM*	20%	?
COc1ccc(C2CC(c3ccc(Cl)cc3)=NN2c2ccc(S(N)(=O)=O)cc2)cc1 (stereo not given)	?	?	?	i	0.82µM*	?
